Source: PubChem BioAssay (University of Kansas High Throughput Screening Laboratory)
Rows were chosen to be rich in hits. Some 3.6% of all compounds tested hit in one or more screens of this group.
Pf apPOL inh = Pf-apPOL DNA polymerase inhibition | Recombinant Pf-apPOL, molecular beacon fluorescence, 1.5 h | inhibition, % at 10 µM | 0.25% of 210,000 active | AID 1794808
mHTT CaM bind = inhibitors of human mutant huntingtin-calmodulin interaction; P42858; AlphaScreen His-mHTT/GST-CaM binding, luminescence; inhibition, % at 15 µM; 3.6% of 190,000 active; AID 1671202;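 further: 0% = both proteins with DMSO and 100% = one protein alone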
Numbers without * were called inactive; i = inactive; · = not tested or not shown; + = active, no number; ! = not active in a repeat. No stated cut-off is given here; in the data, active means inhibition above about 50%; inactive means the rest.

SMILES	Pf apPOL inh	mHTT CaM bind
CSC1=NSC2=NC(=O)/C(=C\c3ccc([N+](=O)[O-])o3)C(=N)N12	0	100*
O=C1NC(=S)S/C1=C/N1CCOCC1	·	-3
O=C(CC1CCCCC1)NCc1ccc2[nH]c3c(c2c1)CCCC3	-5	92*
Cc1noc(C2CN(C(=O)Nc3cc(F)ccc3F)CC23CCOCC3)n1 (stereo not drawn)	-2	-4
Cc1ccc(Nc2c3c4c(cccc4n(C)c2=O)C(=O)c2ccccc2-3)cc1	-2	36
COc1ccc(OC)c(S(=O)(=O)N2CCC3(C2)C(=O)Nc2ccccc23)c1 (stereo not drawn)	-4	99*
COc1ccc(-c2nnc(N3CCC(C(=O)NCc4ccncc4)CC3)o2)cc1	-2	-6
Cc1ccc(-n2nc3c(c2NC(=O)c2ccccc2C)CS(=O)(=O)C3)c(C)c1	-5	-4
Cc1nccn1-c1cc(NCCNC(=O)Nc2ccc(F)c(Cl)c2)ncn1	-4	-16
CC1CN(CCC(=O)Nc2ccc(Cl)c(C(F)(F)F)c2)CC(C)O1 (stereo not drawn)	1	6
COc1ccc(NC(=O)c2c(-c3c(Cl)cccc3Cl)noc2C)c([N+](=O)[O-])c1	11	53*
CCN(CC)C(=O)CC[C@H]1CC[C@]2(CCCN(S(=O)(=O)c3ccccc3)C2)O1	-6	98*
Cc1cc(C)n(-c2ccc(-n3cccc3C=C(C#N)C#N)cc2)n1	-2	·
Oc1cccc2ccc(/C=C/c3ccccc3Cl)nc12	5	52*
Cn1cnc2c1CN(CC(=O)NCc1cccc(C(F)(F)F)c1)CC2	-6	68*
O=C(NCCN1CCOCC1)c1cc2n(n1)CCCN(Cc1ccc(F)cc1)C2=O	5	2
O=[N+]([O-])c1cccc(C2N(c3ccccc3)CCN2c2ccccc2)c1	-3	·
Cc1ccc2c(Nc3ccc(C)c(F)c3)c(-c3nc(C)no3)cnc2n1	-2	11
O=c1cc(-c2ccccc2)nc2n1CCN2Cc1ccccn1	-3	-2
CCCC(=O)NC(c1ccco1)c1cc(Cl)c2cccnc2c1O (stereo not drawn)	13	43
O=C(Cn1[nH]c2c(cnc3ccc(F)cc32)c1=O)Nc1cccc(F)c1	1	28
O=C(NCc1ccc(F)cc1)N1CCc2nc[nH]c2C1	0	-10
O=S(=O)(Cc1ccccc1)N1CCC(Oc2cccc(C(F)(F)F)c2)CC1	-8	-25
CN(C)C(CNC(=O)C(=O)NCc1ccc2c(c1)OCO2)c1ccsc1 (stereo not drawn)	3	2
Cc1ccc(C(=O)N2CCN(S(=O)(=O)c3ccccc3)C2c2ccc(N(C)C)cc2)cc1 (stereo not drawn)	2	53*
SMILES	Pf apPOL inh	mHTT CaM bind
N#C/C(=C\c1ccc(-c2ccccc2[N+](=O)[O-])o1)c1nn(CCO)c(N)c1C#N	-6	72*
CCOc1ccc(-c2cccc(NC(=O)c3ccc(F)cc3F)c2)nn1	2	-1
Cc1cccc(NC(c2cccc(Cl)c2)c2ccc3cccnc3c2O)n1 (stereo not drawn)	-2	98*
O=C(NC(Nc1ccc([N+](=O)[O-])cc1)C(Cl)(Cl)Cl)c1ccc([N+](=O)[O-])cc1 (stereo not drawn)	-1	79*
O=C(O)c1ccc([N+](=O)[O-])c2c1NC(c1ccccc1)C1CC=CC21 (stereo not drawn)	-7	80*!
COc1ccccc1-c1coc2c(CN3CCCCCC3)c(O)ccc2c1=O	-4	3
CCOC(=O)N1CCC(NC(=O)CN2C(=O)NC3(CCC(C(C)(C)C)CC3)C2=O)CC1 (stereo not drawn)	0	16
CCC(CC)C(=O)Nc1c2c(nn1-c1ccc(F)cc1)CS(=O)C2 (stereo not drawn)	-2	-2
C[C@@H]1C(c2cccc(Cl)c2)=NN(c2ccccc2)[C@H]1C(=O)N1CCOC1=O	-6	-24
O=C(CCc1c[nH]c2ccccc12)N1CCc2c(nc3cc(-c4ccccc4)[nH]n3c2=O)C1	10	8
CCOC(=O)NC(=O)c1ccsc1NC(=O)c1nc2ccccc2s1	8	62*
O=C(Nc1ccc(N2CCCC2)cc1)c1ccc(Br)o1	2	62*
Cc1oc(C2CCN(C(=O)c3cc4ccccc4[nH]3)CC2)nc1C(=O)N1CCCC1	1	83*
COc1ccc(C=C2Oc3cc(OCC=C(C)C)ccc3C2=O)cc1	-6	-27
COc1cccc(C(=O)N2CCN(c3cc(Cl)ccc3C)CC2)c1OC	0	100*
CSc1ccc(C2Oc3nc(SC)nnc3-c3ccccc3N2C(C)=O)cc1 (stereo not drawn)	-1	35
O=C(O)c1coc2c1C(=NNc1ccccc1)CCC2	-12	·
O=C(O)CCc1nnc(SCC(=O)Nc2ccccc2F)[nH]c1=O	-2	-17
Cc1ccnc(NC(=O)c2ccc(-c3nc(-c4ccccc4)no3)cc2)c1	-3	-5
CCOC(=O)C1=C(C)c2ccccc2OC1(CC)C(=O)OCC (stereo not drawn)	-4	-50
Oc1ccc(NCc2cccs2)cc1	0	64*
Cc1ccc(N=c2oc3ccccc3cc2C(=O)Nc2nccs2)c(C)c1	0	2
COc1cc(OC)cc(-c2nc3n(n2)C(c2ccc(F)cc2)C2=C(CCCC2=O)N3)c1 (stereo not drawn)	2	57*
O=C1C(=O)N(Cc2c(F)cccc2Cl)c2ccc(Br)cc21	0	66*
O=C(C(Cc1ccccc1)N1C(=O)c2ccccc2C1=O)N1CCN(c2ccc(F)cc2)CC1 (stereo not drawn)	-14	51*
SMILES	Pf apPOL inh	mHTT CaM bind
O=C(O)c1ccc2c3c1C1C=CCC1CN3CC1CC=CC21 (stereo not drawn)	12	16
CC(Oc1ccccc1)C(=O)N1CCc2c(c(C(=O)NCc3ccccc3)nn2C)C1 (stereo not drawn)	-7	55*
COc1ccc(NC(=O)CC2CCC2)cc1	5	-6
Oc1cccc2ccc(/C=C/c3ccc(F)cc3)nc12	-3	34
COc1ccc(C(=O)Cn2c3ccccc3n3nc(C)nc23)cc1	-2	5
O=C(NCCc1c[nH]c2ccccc12)c1cc2nc(-c3cccs3)cc(C(F)(F)Cl)n2n1	-1	82*
COc1ccc(C2/C=C\C(c3ccc(OC)cc3)N(Cc3ccc(F)cc3)C(=O)C(=O)N2Cc2ccc(F)cc2)cc1 (stereo not drawn)	-6	38
Cn1cc2c3c(cccc31)CN(C(=O)Cc1ccc(Cl)cc1)CC2	-1	27
NC(=O)c1ccc(NC(=O)CN2CCN(C3c4ccccc4-c4ccccc43)CC2)cc1	2	59*
COc1ccc(Nc2nc(N)nc(CN3CCN(c4ccccc4)CC3)n2)cc1	-4	54*
O=C(CSc1ccc(-c2cccnc2)nn1)NCC1CCCO1 (stereo not drawn)	-3	-22
CC(C)c1ccc(NC(=O)c2ccc(Cl)cc2)cc1	-18	-7
CCC(CC)NC(=O)c1ccc2[nH]c3c(c2c1)CN(C(C)=O)CC3	1	-2
O=C(NN1CCOCC1)c1ccc(Br)cc1	56*	-7
